Experimental data as given in the supplement of paper PMC10338343.
± gives the standard deviation.

What follows are sequences tested on EfPiwi piRISC loaded with L1MC piRNA (26 nt) (assay: pre-steady-state target cleavage rate (min^-1); auxiliary factor: 500 nM Ephydatia muelleri Gtsf1; guide: L1MC piRNA 5'p-UAACUAAAUACUAUGCAAGCUGUAGG; MIWI and MILI are mouse PIWI proteins and EfPiwi is from a freshwater sponge; tags in brackets are library labels; higher = faster piRNA-guided slicing of the target).
In short: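 Reactions were run for 0–8 or 0–960 min at 33 °C in HEPES–potassium acetate buffer, combining 1 nM active affinity-purified piRISC with one synthetic guide, […] transcribed, DNA-blocked target RNA library and, in some cases, 500 nM GTSF1 partner protein. Sequencing of uncleaved targets followed, with normalisation to depth and to weakly complementary targets. Three trials were pooled, k3 was capped at 0.0001 min^-1, and the pre-steady-state cleavage rate was taken from a burst-and-steady-state fit.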

Row | Sequence | pre-steady-state target cleavage rate
1 | UCCUGGUACAGCUUGCAUAGUAUUUUCUAA | 0.0055 ± 0.0029
2 | UCCUGGUACAGCUUGCAUAGAAUUUAGAAA | 0.00253 ± 0.0021
3 | UCCUGGAUGAGCUUGCGAUAGUAUUUAGUUA | 0.00307 ± 0.0022
4 | UCCUGCUACAGCUUGCAUAGUUAUUAGAAA | 0.00309 ± 0.0025
5 | UCCUGGAUGUCGAACGAUAGUCAUUUAGUUA | < 0.0001
6 | UCCUGCUUCACCUUGCAUAGUAUUUAGUUA | 0.0076 ± 0.0034
7 | UCCUCCUAGAGCUUGCAUAGUAUAUAGUUA | 0.00597 ± 0.0022
8 | UCCUGGAUGUGCUUCCAUAGUAUUUAGUAA | 0.00486 ± 0.003
9 | UCCUCCUACAGCUUGCAUAGUAUUUAGAUA | 0.00505 ± 0.0025
10 | UCCUCCUACAGCUUGCAUAGUAAAAAGAAA | 0.00287 ± 0.0026
11 | UCCUCCUAGAGGUUGCAUAGUAUUUAGUUA | 0.0153 ± 0.0029
12 | UCCUCCUACAGCUUGCAUAGUUUUAAGUUA | 0.00431 ± 0.0024
13 | UCCUGGAUGUCGAACGUAAGUAUUUCAGUUA | < 0.0001
14 | UCCUCCUACAGGUUGCAUAGUAUUAAGUUA | 0.00576 ± 0.0023
15 | UCCUGGUAACAGCUUGCAUAGUAUUUAGUUA | 0.0495 ± 0.011
16 | UCCUGCUACAGCUUGGAUAGUAUUUUGUUA | 0.00556 ± 0.002
17 | UCCUGGAUGUCGAACGUAUCUAGUUUAGUUA | < 0.0001
18 | UCCUCCUACAGCUUGGAUAGUAUUUUCAAA | 0.00297 ± 0.0022
19 | UCCUGGAUGUCGUUGCAAACUAUUUAGUUA | < 0.0001
20 | UCCUGGAUGAGCUUGCAUAGUAUUUAGUCUA | 0.00413 ± 0.0026

Row | Sequence | pre-steady-state target cleavage rate
21 | UCCUCCUACAGCUUCCAUAGUAUUUACAAA | 0.00265 ± 0.0026
22 | UCCUCCUACAGCUUCCAUAGUAUUUAGAAA | 0.00369 ± 0.0018
23 | UCCUGGUACAGCUUCCAUAGUAUUUAGAUA | 0.00221 ± 0.0016
24 | UCCUGGAUGUCGAACGUUAGUAUUUAGUCA | < 0.0001
25 | UCCUCCUACAGCUAGCAUAGUAUUAAGUUA | 0.00633 ± 0.0029
26 | UCCUGGAUCAGCCUGCAUAGUAUUUAGUUA | 0.0209 ± 0.006
27 | UCCUGGAUGUCGAACCAUAGUAUUUCGUUA | < 0.0001
28 | UCCUGGAUGUCGAACGUUAGUAAAAAGUUA | < 0.0001
29 | UCCUGCUAGAGCUAGCAUAGUAUUUAGUUA | 0.00618 ± 0.0016
30 | UCCUGCUACAGCUUGCAUAGUAUAUUAGUUA | 0.0185 ± 0.0079
31 | UCCUGGAACUCCUUGCAUAGUAUUUAGUUA | 0.0352 ± 0.009
32 | UCCUGGAUGUCGAACGUAUCUAUGUAGUUA | < 0.0001
33 | UCCUGGAUGUCGAACGAUACUAUUUUGUUA | < 0.0001
34 | UCCUGGAUGUCGAACGUAUCUAUUAUAGUUA | < 0.0001
35 | UCCUGGAUGUCGAACGUUAGUAUUAAGUAA | < 0.0001
36 | UCCUGGAACAGCUUAGCAUAGUAUUUAGUUA | 0.0218 ± 0.0061
37 | UCCUGGAACUGGUUGCAUAGUAUUUAGUUA | 0.02 ± 0.0073
38 | UCCUGGAUGUCGAACGUAAGUAUUUAGUGA | < 0.0001
39 | UCCUGGAACAGCUUGGAUAGUAUUUACAAA | 0.00254 ± 0.0019
40 | UCCUGCUAUCAGCUUGCAUAGUAUUUAGUUA | 0.0613 ± 0.015
